Source: PubChem BioAssay (National Center for Advancing Translational Sciences (NCATS))
G9a block – inhibitors of human histone lysine methyltransferase G9a; G9a H3K9 monomethylation, AlphaScreen, 2 h; AID 504332; Potency, µM (top dose mostly 102 µM), for the others: at the top dose activity, negative = inhibition, hits mostly inhibitors; 350,000 compounds, 8.8% hits; also: % is scaled to controls: 0 for no effect and ±100 for the full control effect; nearly all actives have a fitted effect of over 75% in size
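Chemiluminescent proximity detection of H3K9 monomethylation, read after 10 min bead incubation in the dark. Reaction: 20 nM G9a, 500 nM biotin-H3K9 peptide, 20 uM SAM cofactor, 2 h, room temperature, following 15 min enzyme-compound preincubation.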
PLK1 PBD inh – PLK1 (human) polo-box domain binding inhibition | P53350 | Plk1 PBD binding of FITC phosphopeptide, fluorescence polarization | Potency, µM, without a hit: max response, negative = inhibition, hits mostly inhibitors | 360,000 compounds, 2.8% hits; also: series mostly up to about 57 µM; % is scaled to controls: 0 for no effect and ±100 for the full control effect; nearly all actives have a fitted effect of over 65% in size
Target sequence (P53350 whole entry, looked up, the tested form may be a part): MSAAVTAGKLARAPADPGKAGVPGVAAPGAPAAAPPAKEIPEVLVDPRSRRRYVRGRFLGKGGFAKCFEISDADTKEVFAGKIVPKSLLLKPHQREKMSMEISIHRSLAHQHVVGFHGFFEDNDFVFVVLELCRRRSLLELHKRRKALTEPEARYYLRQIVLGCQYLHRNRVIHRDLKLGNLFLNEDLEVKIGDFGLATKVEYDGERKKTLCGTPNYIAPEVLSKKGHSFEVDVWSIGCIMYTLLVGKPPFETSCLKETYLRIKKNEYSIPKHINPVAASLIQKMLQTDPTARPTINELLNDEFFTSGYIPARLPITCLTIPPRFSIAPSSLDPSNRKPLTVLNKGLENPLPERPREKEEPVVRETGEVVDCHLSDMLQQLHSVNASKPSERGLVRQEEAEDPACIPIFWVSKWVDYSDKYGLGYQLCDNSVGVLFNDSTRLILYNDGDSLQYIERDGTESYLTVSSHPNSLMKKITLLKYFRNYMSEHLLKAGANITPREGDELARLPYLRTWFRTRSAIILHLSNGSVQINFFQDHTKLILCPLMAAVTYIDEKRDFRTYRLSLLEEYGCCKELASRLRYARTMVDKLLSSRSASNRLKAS
ALOX12 inh – inhibitors of human 12S-lipoxygenase ALOX12; P18054; purified 12hLO, xylenol orange hydroperoxide absorbance; Potency, µM (highest dose often 108 µM), for the others: top-dose activity change, negative = inhibition, actives largely listed as inhibitors; 580,000 compounds, 1.1% hits; also: % is scaled to controls: 0 for no effect and ±100 for the full control effect
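Purified human 12hLO at 150 nM in 25 mM Hepes, 0.01% Triton X-100, pH 7.0, preincubated 15 min at room temperature with compound. Reaction started with 40 uM arachidonic acid, 30 min at room temperature. Hydroperoxide measured by Fe-xylenol orange, 573/405 nm absorbance ratio.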
BAZ2B block – inhibitors of human BAZ2B bromodomain | AID 504333 | Q9UIF8 | Potency, µM (highest dose often 114 µM), for inactives: at the top dose activity change, negative = inhibition, most hits filed as inhibitors | 360,000 compounds, 4.4% hits | AlphaScreen BAZ2B-H3K14Ac peptide displacement; also: % is scaled to controls: 0 for no effect and ±100 for the full control effect; nearly all actives have a fitted effect of over 60% in size
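BAZ2B 50 nM plus b-H3(5-23)K14Ac 50 nM, PBS pH 7.4/0.01% Tween-20, 30 min RT; compound added (max 110 uM), 30 min RT; streptavidin donor/Ni-chelate acceptor beads 10 ug/mL final, 20 min dark; AlphaScreen read.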
HP1b chromo inh – blocks HP1-beta chromodomain binding to methylated histone tails | AlphaScreen HP1-beta / biotin-H3K9me3 peptide binding | Potency, µM (titrated, usually from 114 µM), inactives show at the highest dose activity change, negative = inhibition, actives largely listed as inhibitors | 390,000 compounds, 0.56% hits | AID 540317; also: nearly all actives have a fitted effect of over 70% in size
Target sequence (P83916 whole entry, looked up): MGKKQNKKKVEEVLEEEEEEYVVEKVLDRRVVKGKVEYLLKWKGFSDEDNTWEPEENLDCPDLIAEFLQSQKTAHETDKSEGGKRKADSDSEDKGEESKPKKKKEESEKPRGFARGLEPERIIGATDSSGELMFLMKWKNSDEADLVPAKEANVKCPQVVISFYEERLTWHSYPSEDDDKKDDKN
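HP1-beta protein (50 nM final) preincubated 30 min at room temperature with biotinylated H3(1-18)K9me3 peptide (50 nM) in PBS pH 7.4, 0.01% Tween-20, then compound added for 30 min. AlphaScreen streptavidin donor/nickel chelate acceptor beads (10 ug/mL final), 30 min dark, luminescence read.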
JMJD2A Tudor – blocks the human JMJD2A Tudor domain. 390,000 compounds, 4.4% hits. AlphaScreen JMJD2A-Tudor / H3K4me3 peptide binding. O75164. Potency, µM (doses to about 114 µM), inactives show at the highest dose activity change, negative = inhibition, most hits filed as inhibitors; also: % is scaled to controls: 0 for no effect and ±100 for the full control effect; nearly all actives have a fitted effect of over 50% in size
* marks the source's active call; other numbers are inactive results; ? = inconclusive; . = not tested or not shown; [ ] = dose if it differs, or a comment. This is a sample that favours compounds with a hit; in the whole collection about 9% have one here. Calls follow the shape of the dose curve; as a rule, active = well fitted curve in the direction sought with a large enough effect; inconclusive = small, poorly fitted or top-dose-only effect, or another doubt; inactive = no such curve, though single readings can be large; an effect the other way counts as inactive or inconclusive. Potency is read from the fitted curve at half-maximal effect.

SMILES	G9a block	PLK1 PBD inh	ALOX12 inh	BAZ2B block	HP1b chromo inh	JMJD2A Tudor
COc1cccc(CN2CCCCC23Cc2ccccc2NC3=O)c1 (stereo not given)	.	.	3.3%[176 µM]	.	.	.
C[n+]1ccccc1N1CCN(c2ccccc2Cl)CC1	3.98µM*	26.7µM*	?	-13.7%	-1.2%	79.4µM*
CCCn1c(SCC(=O)Nc2cc(C)on2)n[nH]c1=O	.	-2.1%	28.0%	.	34.9%	-3.6%
CC(=O)Nc1ccc(N2CCCCC2)cc1	?	-1.9%	3.1%	-5.9%	14.4%	-11.2%
O=C(c1ccc(N2CCCCC2)c([N+](=O)[O-])c1)N(Cc1ccccc1)c1ccccn1	?	2.0%	-22.3%	31.6µM*	?	44.7µM*
N=c1c(C(=O)NCc2ccco2)cc2c(=O)n3ccccc3nc2n1Cc1ccccc1	-6.7%[12.7 µM]	-8.8%	63.7%	-29.6%	37.7%	-9.7%
O=C(NC(=S)Nc1ccc(N2CCOCC2)c(Cl)c1)c1sc2ccccc2c1Cl	1.26µM*	-12.1%	-5.4%	-35.3%	5.0%	-11.0%
CCOC(=O)c1cc(S(=O)(=O)Nc2c(C)cc(C)cc2C)[nH]n1	17.8µM*	.	?	?	21.6%[57 µM]	-28.8%
O=C(/C=C/c1ccco1)NCC(=O)N/N=C/c1ccc([N+](=O)[O-])cc1	?	10.6µM*	-26.9%	?	?	14.1µM*
O=C(Oc1ccc(Br)cc1C(=S)N1CCOCC1)c1ccc(F)cc1	.	11.9µM*	.	?	-36.1%	-35.9%
CC(=C\c1ccco1)/C=C(\C#N)C(=O)NCCc1c[nH]c2ccccc12	12.6µM*	-5.4%	?	?	9.2%	?
O=C(CSc1ccccn1)Nc1cccc([N+](=O)[O-])c1	11.2µM*	18.9µM*	-12.6%	-14.6%	-1.3%	-25.1%
COCCn1nnnc1C(c1ccccc1)N1CCN(C(=O)c2ccco2)CC1 (stereo not given)	?	?	-22.6%	?	-4.7%[57 µM]	?
Cc1ccc(Cn2c(/C=C/c3ccco3)nc3ccccc32)cc1	39.8µM*	-2.0%	15.8µM*	?	11.2%	-0.7%
COc1ccc(S(=O)(=O)N2CC(O)C[C@H]2C(=O)OCC(=O)N2CCCCCC2)cc1 (stereo not given in full)	18.5%	-9.1%	0.0%	.	37.0%	-2.1%
Cc1cccc(NC(=O)CSCC(=O)N(C)Cc2ccc3c(c2)OCCO3)c1	.	-5.8%	-18.5%	.	11.7%	-14.2%
CCc1ccc(NC(=O)[C@H](Cc2ccccc2)NC(=O)C2CCN(C(=O)[C@@H](N)CC(C)C)CC2)cc1	7.1%[12.7 µM]	5.7%	15.7%	-23.6%	35.6%	-23.8%
COc1ccccc1N(C)S(=O)(=O)c1ccc(C(=O)N(CC(N)=O)C(C)C)cc1	-4.6%	-6.4%	24.6%	89.1µM*	29.7%	-10.0%
Cc1ccc(C(=O)N2CCn3c4c(c5cc(C)ccc53)CCCC42)cc1 (stereo not given)	11.2µM*	.	?	14.1µM*	-21.7%	?
CCOc1ccc(C2/C(=C(/O)c3ccc(OC)cc3)C(=O)C(=O)N2c2cc(C)on2)cc1OC (stereo not given)	?	-4.5%	?	-4.0%	17.9%	-28.0%
Cc1cc(/C=C(\C#N)c2nnc(N3CCOCC3)n2-c2ccccc2)c(C)n1-c1ccccc1	?	.	.	50.1µM*	.	.
Cn1c2c(c(=O)n(C)c1=O)C(c1ccc(F)cc1)C(C#N)=C(N)O2 (stereo not given)	44.7µM*	?	5.5%	-14.9%	19.7%	-6.5%
CCN1C(=O)/C(=C\N2CCCCCC2)SC1=S	?	-3.7%	-6.9%	-38.3%	?	?
CCc1c(C)nc2ncnn2c1N1CCC(C(=O)NCc2cccs2)CC1	-9.8%	6.4%	0.0%	-4.2%	31.3%	13.1%
CC(C)c1ccc(S(=O)(=O)Nc2ccc(N3CCOCC3)cc2)cc1	?	0.5%	?	44.7µM*	-1.3%	-31.6%
SMILES	G9a block	PLK1 PBD inh	ALOX12 inh	BAZ2B block	HP1b chromo inh	JMJD2A Tudor
Cc1ccc(CNC(=O)CSc2nc3[nH]ncc3c(=O)[nH]2)cc1	9.1%[59 µM]	26.7µM*	-0.6%	12.2%	17.2%	?
Cc1cc(C)c2c(c1)[C@@H]1C=CC[C@@H]1[C@H](c1ccc(S(=O)(=O)N3CCOCC3)cc1)N2	3.55µM*	?	?	-10.5%	1.3%	?
O=C1NN=C(c2ccc(Cl)cc2)CC1c1cccc(Cl)c1 (stereo not given)	6.3%[12.7 µM]	-0.5%	-23.0%	26.3%	42.6%	-17.9%
Cc1noc(NS(=O)(=O)c2ccc(N/C=C\C(=O)c3ccccc3)cc2)c1C	50.1µM*	?	?	-34.5%	-17.2%	2.3%[11.4 µM]
COc1ccc(OC)c(CNc2ncc(-c3cccc([N+](=O)[O-])c3)n2C)c1	28.2µM*	0.3%	-25.8%	50.1µM*	14.1µM*	44.7µM*
CCOC(=O)c1cnc2c(C)cc(Cl)cc2c1NCCCN1CCOCC1	-4.4%	-10.6%	-0.2%	-13.3%	29.9%	-15.8%
CCOC(=O)C(C#N)=CN1CCN(C(=O)CCCl)c2ccccc21	.	-3.3%	-13.6%	.	27.7%	-6.2%
COc1ccc(C(=O)CN2CCN(S(=O)(=O)c3ccc(F)cc3)CC2)cc1	?	.	-14.4%	2.7%	29.4%	-6.2%
CCOC(=O)Nc1sc(C)c(C)c1C(N)=O	39.8µM*	-8.0%	-2.2%	10.8%	31.9%	0.7%
CC(=O)c1ccc(-c2ccc(C(=O)Nc3nc(-c4ccccn4)cs3)o2)cc1	.	26.7µM*	153.6%	.	-2.7%	-34.1%
O=c1/c(=C/c2ccccn2)sc2nc3ccccc3n12	50.1µM*	-13.8%	-5.5%	1.6%	25.7%	?
COc1ccc(C(CC(=O)N2CCCC2)c2c(OC)cc(OC)c3ccc(=O)oc23)cc1 (stereo not given)	3.9%[59 µM]	-6.8%	-20.4%	-14.1%	23.6%	-11.0%
O=C(Oc1ccc2ccc(OC(=O)N3CCOCC3)cc2c1)N1CCOCC1	1.9%[59 µM]	-4.9%	0.0%	-1.7%	6.4%	-3.8%
Cc1sc2nc(SCC(=O)N3CCCC3)[nH]c(=O)c2c1C	-8.9%[59 µM]	-3.9%	6.3%[57.4 µM]	8.6%	26.9%	-7.1%
COCCC(=O)N1CCC2(CC1)CC(Cc1nc(-c3ccncc3)no1)CCO2 (stereo not given)	.	.	28.2%	.	.	.
CCOc1ccc(CCNS(=O)(=O)c2ccc(-c3ccc(=O)[nH]n3)o2)cc1OCC	12.1%	-6.3%	27.9%	-13.3%	37.7%	-3.4%
Cc1nc2c(C#N)c(-c3ccc(Cl)cc3)ccn2n1	12.8%[59 µM]	-2.8%	-12.2%	-2.0%	47.2%	-4.2%
COc1ccc(-c2cc(C)no2)cc1S(=O)(=O)N1CC(=O)Nc2ccccc21	50.1µM*	-5.0%	-21.6%	-31.4%	17.7%	-13.0%
OCCN1CCN(C(=S)NCCc2ccccc2)CC1	-1.2%[59 µM]	-19.8%	0.0%	-2.5%	27.2%	0.0%[11.4 µM]
